The record followed here is the supplement of paper PMC12339681.

Structures can show the parent of a compound that is named as a salt.

In this assay the test system is PBMC-derived induced microglia-like cells (piMGLC). The experiment in a line: synaptosome phagocytic index relative to DMSO control (fraction of DMSO); higher = more phagocytosis. To be noted: concentration: 10 uM (2 uM for compounds listed in Table S2); pretreatment time: 24 h; assay time: 3 h.
`O=C(O)[C@H]1CSC(c2nc3cc4c(cc3s2)NCC4)=N1`: the synaptosome phagocytic index was found to be 0.923. Under `CC/C(=C(/CC)c1ccc(O)cc1)c1ccc(O)cc1` [Diethylstilbestrol] stands 0.638; under `O=C(CCCN1CCC(O)(c2ccc(Cl)cc2)CC1)c1ccc(F)cc1` [Haloperidol], 1.05. Take `Nc1ccn([C@@H]2CS[C@H](CO)O2)c(=O)n1` [Lamivudine]: the synaptosome phagocytic index stood at 0.89. Under `COc1cc2/c(=N/c3ccc(Br)cc3F)nc[nH]c2cc1OCC1CCN(C)CC1` [Vandetanib] stands 0.248. Under `COC1(c2sc3c(N4CCOCC4)nc(-c4cnc(N)nc4)nc3c2C)COC1` stands 0.384; under `C#CCNS(=O)(=O)c1ccc(CCN(Cc2cc(Cl)ccc2OCCC)C(=O)Cc2ccsc2)cc1`, 0.54. Under `NCc1c[nH]c(=S)n1[C@H]1CCc2c(F)cc(F)cc2C1` [Nepicastat_(hydrochloride)] stands 0.936; under `Cc1nc2n(c(=O)c1CCN1CCC(c3noc4cc(F)ccc34)CC1)CCCC2` [Risperidone], 0.887. Take `COc1ccc(Cl)cc1C(=O)NCCc1ccc(S(=O)(=O)NC(=O)NC2CCCCC2)cc1` [Glibenclamide]: the synaptosome phagocytic index was 0.608. As for `CCC1(C)CC(=O)NC1=O` (centres undefined) [Ethosuximide], the synaptosome phagocytic index amounted to 0.869. Under `CC(C)(Sc1cc(C(C)(C)C)c(O)c(C(C)(C)C)c1)Sc1cc(C(C)(C)C)c(O)c(C(C)(C)C)c1` [Probucol] stands 0.859; under `O=C(c1cc(Cc2n[nH]c(=O)c3ccccc23)ccc1F)N1CCN(C(=O)C2CC2)CC1` [Olaparib], 0.997; under `Clc1ccc(COC(Cn2ccnc2)c2ccc(Cl)cc2Cl)c(Cl)c1` (centres undefined) [Miconazole_(nitrate)], 1.09.
